Drawing on PubChem BioAssay (NCATS), this text covers outcome and Potency for 21 molecules.

Test [1] addresses Alpha-galactosidase A (Homo sapiens) (UniProt P06280). Kind of test: Counterscreen for Glucocerebrosidase Inhibitors: qHTS Assay for Human alpha-Galactosidase at pH 4.5 (AID 992). Put shortly: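 Concentration-response curves (0.7 nM to 77 uM final) were modeled with the Hill equation to give AC50. Reactions: 2 nM enzyme, 80 uM fluorogenic alpha-galactoside, pH 4.5 citric acid buffer, 20 min, room temperature.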

Test [2] has as its target alpha-glucosidase (Oryza sativa, rice) (UniProt Q653V4). As to the kind of experiment: Counterscreen for Glucocerebrosidase Inhibitors: qHTS Assay for Rice alpha-Glucosidase at pH 5.0 (AID 997). Put shortly: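 Rice alpha-glucosidase (4 nM final) with 400 uM 4-methylumbelliferyl-alpha-D-glucopyranoside in citrate buffer pH 5.0, 20 min at room temperature, stopped at pH 10; fluorescence 365/440 nm, compounds 0.7 nM–77 uM, AC50 from Hill fits.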
(A counterscreen serves to expose hits that act by an unwanted route or on another target.)

The nature of test [3]: Cell Viability - LYMP2-025 (AID 976). Further: potency means the concentration at half of the fitted maximal effect. The gist of the method:
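Seed 2500 LYMP2-025 cells/well; 5 hr at 37 C; add compound; 24 hr at 37 C; add CellTiter-Glo; 30 min RT; read luminescence. AC50 from Hill-modelled concentration-response.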

Test [4] in a line: Cell Viability - LYMP2-002 (AID 977). Further: potency means the concentration at half of the fitted maximal effect. The gist of the method: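 Human lymphoblastoid LYMP2-002 cells, 2500 per well, exposed to compounds for 24 h at 37 C in complete medium; viability read as intracellular ATP by CellTiter-Glo luminescence, AC50 from Hill fits.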
A short description of test [5]: Cell Viability - LYMP2-006 (AID 978). Further: nearly all actives have a fitted effect of over 60% in size. Further: potency means the concentration at half of the fitted maximal effect. Put shortly:
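Potency values are Hill-fit AC50s for decreases in intracellular ATP (CellTiter-Glo luminescence). LYMP2-006 lymphoblastoid cells, 2500 per well, were exposed to compound in complete culture medium for 24 hr at 37 C.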

Test [6] can be described thus: Cell Viability - LYMP2-007 (AID 979).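 Further: cells exposed to compound for 24 h before reading; nearly all actives have a fitted effect of over 60% in size.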 Further: potency means the concentration at half of the fitted maximal effect. Put shortly: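 Luminescent ATP signal (CellTiter-Glo) serves as the viability read-out after 24 hr compound treatment of lymphoblastoid cells in complete medium at 37 C. Concentration-response data were fitted to the Hill equation to give AC50 values.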
A short description of test [7]: Cell Viability - LYMP2-008 (AID 980). Further: nearly all actives have a fitted effect of over 60% in size. Further: potency means the concentration at half of the fitted maximal effect. The gist of the method: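 qHTS, human lymphoblastoid line, 2500 cells/well; 5 hr preincubation, 24 hr compound, 37 C. CellTiter-Glo ATP luminescence. AC50 via Hill equation. Tetraoctylammonium bromide positive control.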
The nature of test [8]: Cell Viability - LYMP2-010 (AID 981). Further: nearly all actives have a fitted effect of over 55% in size. Further: potency means the concentration at half of the fitted maximal effect. The gist of the method: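 Luminescent ATP signal (CellTiter-Glo) served as the viability read-out. Cells of the human lymphoblastoid line were treated with compound over a concentration range for 24 hours at 37 C, and AC50 values came from Hill-equation modeling.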
Test [9] in a line: Cell Viability - LYMP2-012 (AID 982).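 Further: cellular ATP by luciferase luminescence where a drop means cytotoxicity; cells exposed to compound for one day before reading; nearly all actives have a fitted effect of over 55% in size.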 Further: potency means the concentration at half of the fitted maximal effect.
Test [10] is described as follows: Cell Viability - LYMP2-014 (AID 983). Further: nearly all actives have a fitted effect of over 50% in size. Further: potency means the concentration at half of the fitted maximal effect. The gist of the method: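 Luminescent ATP signal (CellTiter-Glo, 30 min at room temperature) serves as the viability read-out after 24 hr compound exposure at 37 C. Cells were seeded at 2500 per well and settled 5 hr beforehand.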
Test [11] in a line: Cell Viability - LYMP2-016 (AID 984). Further: nearly all actives have a fitted effect of over 55% in size. Further: potency means the concentration at half of the fitted maximal effect. The gist of the method:
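Cytotoxicity was scored by luminescent ATP content (CellTiter-Glo) after 24 h compound exposure at 37 C of a human lymphoblastoid line at 2500 cells/well. Concentration-response data were fitted to the Hill equation for AC50.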

The nature of test [12]: Cell Viability - LYMP2-018 (AID 985). Further: nearly all actives have a fitted effect of over 50% in size. Further: potency means the concentration at half of the fitted maximal effect. Put shortly: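 Luminescent ATP signal (CellTiter-Glo, read after 30 min at room temperature) reports viable cells after 24 hr compound treatment at 37 C. Concentration-response data were fitted to the standard Hill equation for AC50.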
Test [13] in a line: Cell Viability - LYMP2-020 (AID 986). Further: nearly all actives have a fitted effect of over 55% in size. Further: potency means the concentration at half of the fitted maximal effect. Put shortly: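 Luminescent ATP signal (CellTiter-Glo, 30 min at room temperature) is the read-out after 24 h compound treatment of lymphoblastoid cells at 37 C. AC50 values come from Hill-equation fits across concentrations.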
Test [14] can be described thus: Cell Viability - LYMP2-022 (AID 987). Further: nearly all actives have a fitted effect of over 55% in size. Further: potency means the concentration at half of the fitted maximal effect. The gist of the method: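 qHTS: human lymphoblastoid cells 2500/well; 5 hr 37 C; cpd added; 24 hr 37 C; CellTiter-Glo, 30 min RT; luminescence. AC50 via Hill fit; tetraoctylammonium bromide positive ctrl.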
Test [15] in a line: Cell Viability - LYMP2-024 (AID 988). Further: nearly all actives have a fitted effect of over 60% in size. Further: potency means the concentration at half of the fitted maximal effect. The gist of the method:
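Steps: seed 2500 cells/well, 5 hr 37 C; add compound, 24 hr 37 C; add CellTiter-Glo, 30 min room temperature; read luminescence. AC50 derived by Hill modelling of concentration-dependent ATP loss.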

Test [16] in a line: Cell Viability - LYMP2-026 (AID 989). Further: nearly all actives have a fitted effect of over 50% in size. Further: potency means the concentration at half of the fitted maximal effect. The gist of the method:
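Luminescent ATP signal (CellTiter-Glo, 30 min room temperature) measures viable lymphoblastoid cells after 24 hr compound treatment at 37 C. Decreased ATP reflects acute toxicity; AC50 values come from Hill-equation modeling.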

Test [17] is described as follows: Cell Viability - LYMP1-002 - Assay at 24 hr (AID 993). Further: potency means the concentration at half of the fitted maximal effect. The gist of the method: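 Cells plated 2500/well, 5 hr 37 C; compounds added, 24 hr 37 C; CellTiter-Glo added, 30 min RT; luminescence read. Tetraoctylammonium bromide positive control. Hill-equation AC50.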
Test [18] in a line: Cell Viability - LYMP1-002 - Assay at 40 hr (AID 994). Further: nearly all actives have a fitted effect of over 60% in size. Further: potency means the concentration at half of the fitted maximal effect. Put shortly: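 Luminescent ATP signal served as the viability readout, with decreases taken as toxicity. Cells were treated with compounds across a concentration range for 40 hours at 37 C, and AC50 values came from standard Hill modeling.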
Test [19] addresses Alpha-galactosidase (Coffea arabica) (UniProt Q42656). Kind of test: Counterscreen for Glucocerebrosidase Inhibitors: qHTS Assay for Coffee Bean alpha-Galactosidase at pH 5.9 (AID 998). The gist of the method: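 Green coffee bean enzyme (2 nM) with 4-methylumbelliferyl alpha-D-galactopyranoside (80 uM) in 50 mM citric acid, 0.005% Tween-20, pH 5.9, 20 min at room temperature; compounds 0.7 nM–77 uM. Stopped at pH 10, fluorescence Ex365/Em440; Hill-fit AC50.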

Several values for one entry are separate records, joined by “and”; a condition that tells them apart may be missing. Equal values may be shown once. Records with an inconclusive call do not appear. The source holds several records for some structures; these can differ, active in one and inactive in another. Activity calls are given as the source filed them. The call rests on the fitted dose curve; in most records, active means well fitted curve in the direction sought with a large enough effect; inconclusive means small, poorly fitted or top-dose-only effect, or another doubt; inactive means no such curve, though single readings can be large; an effect the other way counts as inactive or inconclusive.

Alpha-galactosidase A (Homo sapiens), sequence (P06280 whole entry, looked up): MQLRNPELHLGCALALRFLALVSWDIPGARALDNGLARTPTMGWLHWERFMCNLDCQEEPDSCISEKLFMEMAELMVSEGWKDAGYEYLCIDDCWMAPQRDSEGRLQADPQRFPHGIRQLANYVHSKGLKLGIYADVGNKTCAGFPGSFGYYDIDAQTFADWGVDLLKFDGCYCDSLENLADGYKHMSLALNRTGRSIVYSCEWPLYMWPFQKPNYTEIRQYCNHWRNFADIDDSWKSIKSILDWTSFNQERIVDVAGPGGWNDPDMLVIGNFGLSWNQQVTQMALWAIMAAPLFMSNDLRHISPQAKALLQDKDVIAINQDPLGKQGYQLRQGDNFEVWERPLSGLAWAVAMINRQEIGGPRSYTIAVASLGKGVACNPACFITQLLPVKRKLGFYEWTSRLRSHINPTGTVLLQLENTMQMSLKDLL
Alpha-galactosidase (Coffea arabica), sequence (Q42656 whole entry, looked up): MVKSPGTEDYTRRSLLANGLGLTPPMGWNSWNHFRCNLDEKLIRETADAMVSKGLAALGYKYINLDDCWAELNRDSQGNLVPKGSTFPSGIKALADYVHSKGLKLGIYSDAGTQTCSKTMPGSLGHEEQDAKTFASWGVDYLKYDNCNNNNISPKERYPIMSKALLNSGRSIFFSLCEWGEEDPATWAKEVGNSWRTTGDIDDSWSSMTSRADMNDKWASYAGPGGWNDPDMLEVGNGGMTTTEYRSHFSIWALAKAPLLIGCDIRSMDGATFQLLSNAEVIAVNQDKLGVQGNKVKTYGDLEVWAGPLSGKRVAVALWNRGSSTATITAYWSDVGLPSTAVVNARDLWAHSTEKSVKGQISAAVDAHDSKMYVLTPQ

In the case of `Clc1ccc(N2C[C@H]3CC[C@@H](C2)N3)nn1`, the call in [1] and in [2] was inactive.

In the case of `[O]=[Cr](=[O])([OH])[O][Cr](=[O])(=[O])[OH]`, the Potency in test [3] was 15.8 µM (active) and 12.6 µM (active); in test [4], 12.6 µM (active) and 15.8 µM (active) and 10 µM (active); in test [5] it was 12.6 µM (active) and 15.8 µM (active) and 10 µM (active); in test [6] it was 10 µM (active) and 12.6 µM (active) and 7.94 µM (active); in [7], 12.6 µM (active) and 10 µM (active); in [8] it was 10 µM (active) and 7.94 µM (active). Besides, the Potency is 12.6 µM (active) and 15.8 µM (active) and 7.94 µM (active) in [9]; 12.6 µM (active) and 15.8 µM (active) and 10 µM (active) in [10]; 10 µM (active) and 12.6 µM (active) in [11]; 7.94 µM (active) and 12.6 µM (active) in test [12]; 15.8 µM (active) and 10 µM (active) in [13]; 10 µM (active) and 12.6 µM (active) and 7.94 µM (active) in [14]. For the same molecule, the Potency was 12.6 µM (active) and 15.8 µM (active) and 10 µM (active) in test [15]; 15.8 µM (active) and 20 µM (active) and 12.6 µM (active) in test [16]; “inactive and 39.8 µM (active)” in test [18]. Also, the Potency entry in test [17] is “inactive”.

In the case of `Clc1ccccc1Cl`, the Potency result in [3], in [4], in [5], in test [6], in test [7] and in test [8] was “inactive” throughout. Besides, the Potency result in test [9], in [10], in [11], in test [12], in test [13] and in test [14] was “inactive” each time. Also, the Potency result in test [15], in [16], in test [17] and in [18] was “inactive” in each case.

With `c1ccc2c(c1)[I+]c1ccccc1-2`, the molecule was called inactive in test [1] and in [2].

As for `S=C=S`, the Potency entry in test [3], in test [4], in test [5], in test [6], in [7] and in test [8] was “inactive” in each case. Besides, the Potency result in [9], in test [10], in test [11], in test [12], in [13] and in test [14] was “inactive” each time. The Potency entry in test [15], in test [16], in test [17] and in test [18] was “inactive” throughout.

For `CC(C)(C)c1cc(C=C(C#N)C#N)cc(C(C)(C)C)c1O`, the result in test [1] and in test [2] was inactive.

For `CN1CCc2cc(O)cc3c2[C@H]1Cc1ccc(O)c(O)c1-3`, the molecule was called inactive in test [1] and in test [2].

Turning to `ClCC1CO1` (stereo unspecified), the Potency entry in [3], in test [4], in test [5], in [6], in test [7] and in test [8] was “inactive” each time. In addition, the Potency result in [9], in test [11], in test [13], in [16], in test [17] and in test [18] was “inactive” throughout.

Consider `C[C@@H]1[C@@H]2Cc3ccc(O)cc3[C@@]1(C)CCN2CC1CC1`, for which the outcome in test [1] and in [2] was inactive.

Take `Cc1c2ccncc2c(C)c2c1[nH]c1ccccc12`: the outcome in test [1], in test [2] and in [19] was inactive.

As for `COc1ccc2c(c1)/C(=C/c1cnc[nH]1)C(=O)N2`, the result in test [1] and in test [2] was inactive.

As for `C=CCN=C=S`, the Potency entry in [3], in test [4], in test [5], in test [6], in test [7] and in test [8] was “inactive” each time. Besides, the Potency entry in test [9], in [10], in test [11], in [12], in test [13] and in test [14] was “inactive” each time. Further, the Potency entry in test [15], in [16], in test [17] and in test [18] was “inactive” in each case.

As for `C[C@H](N)CN1CCc2ccc(Br)cc21`, the call in test [1] and in [2] was inactive.

With `O=[N+]([O-])c1ccc2nc(N3CCNCC3)ccc2c1`, the molecule was called inactive in test [1] and in [2].

`C[N+](C)(C)CCOC(=O)CBr`: the molecule was classed as inactive in test [1], in test [2] and in test [19].

`COC1=CC(=O)O[C@@H](/C=C/c2ccccc2)C1`: the Potency entry in test [3], in test [4], in [5], in test [6], in test [7] and in test [8] was “inactive” each time. In addition, the Potency result in test [9], in test [10], in test [11], in test [12], in test [13] and in test [14] was “inactive” throughout. Further, the Potency result in test [15], in test [16], in test [17] and in test [18] was “inactive” throughout.

With `CC(C)(C)c1cc(O)ccc1O`, the Potency result in test [3], in [4], in test [6], in [7], in test [16] and in test [17] was “inactive” in each case. Further, in test [18], the Potency entry is “inactive”. Also, the Potency in test [8] is 50.1 µM (active); in test [9], 50.1 µM (active); in [12], 50.1 µM (active); in test [13] it was 50.1 µM (active); in [14] it was 50.1 µM (active) and 39.8 µM (active); in test [15], 31.6 µM (active).

As for `O=[N+]([O-])c1ccccc1`, the Potency entry in test [3], in test [4], in test [5], in test [6], in test [7] and in [8] was “inactive” throughout. The Potency entry in test [9], in test [10], in [11], in test [12], in [13] and in test [14] was “inactive” throughout. Moreover, the Potency result in test [15], in test [16], in test [17] and in test [18] was “inactive” in each case.

As to `CCN(CCCl)Cc1ccccc1Br`, the molecule was called inactive in [1], in [2] and in test [19].

With `C[N+]1(C)[C@@H]2CC[C@H]1CC(OC(=O)c1c[nH]c3ccccc13)C2` (stereo partly specified), the outcome in test [1], in [2] and in [19] was inactive.

For the molecule `[Cl-].[Cl-].[Hg+2]`, the Potency was 15.8 µM (active) in test [3]; 20 µM (active) in [4]; 15.8 µM (active) in test [5]; 6.31 µM (active) in test [6]; 0.316 µM (active) in test [8]; 12.6 µM (active) in test [10]. The Potency is 5.01 µM (active) in test [12]; 3.16 µM (active) in test [13]; 0.398 µM (active) in test [15]; 20 µM (active) in test [16]; 1.26 µM (active) in [17]; 3.16 µM (active) in [18].
